Bim-Bcl-2 = human Bim-Bcl-2 interaction inhibition; P10415; Bead-based flow cytometry, Bim peptide-Bcl-2 binding; inhibition, % at 10 µM; 190,000 compounds, 0.06% hits; AID 950; in the data active means inhibition above about 40%
Bcl-XL Bim block = inhibitors of Bim-Bcl-XL interaction, human | Q07817 | Bim peptide-Bcl-XL binding, bead flow cytometry, fluorescence | 190,000 compounds, 0.04% hits | AID 1007 | inhibition, % at 10 µM
Bim-Bcl-W = disrupts Bim peptide binding to human Bcl-W; Q92843; bead-based flow cytometry; inhibition, % at 10 µM; 190,000 compounds, 0.02% hits; AID 952;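 further: higher means less fluorescent Bim peptide bound to Bcl-W beads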
Target sequence (Q92843 whole entry, looked up): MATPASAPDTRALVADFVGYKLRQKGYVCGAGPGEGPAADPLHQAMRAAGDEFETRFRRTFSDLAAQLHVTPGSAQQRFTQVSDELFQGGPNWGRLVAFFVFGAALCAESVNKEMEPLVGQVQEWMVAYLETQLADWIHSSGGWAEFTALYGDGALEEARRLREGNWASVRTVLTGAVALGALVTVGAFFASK
Bcl-B Bim block = human Bim-Bcl-B interaction inhibition; Q9HD36; bead-based flow cytometry, Bim peptide-Bcl-B binding; inhibition, % at 10 µM; 190,000 compounds, 0.073% hits; AID 951
Target sequence (Q9HD36 whole entry, looked up): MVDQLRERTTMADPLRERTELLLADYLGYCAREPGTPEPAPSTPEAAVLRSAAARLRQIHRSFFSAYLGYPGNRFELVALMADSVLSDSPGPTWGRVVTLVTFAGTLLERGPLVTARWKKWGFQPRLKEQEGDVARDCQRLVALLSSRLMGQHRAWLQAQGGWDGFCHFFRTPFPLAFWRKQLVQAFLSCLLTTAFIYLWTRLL
Bfl-1 Bim block = inhibitors of Bim-Bfl-1 interaction, human | Q16548 | Bead-based flow cytometry, Bim-Bfl-1 binding inhibition | inhibition, % at 10 µM | 190,000 compounds, 0.12% hits | AID 1008
Target sequence (Q16548 whole entry, looked up): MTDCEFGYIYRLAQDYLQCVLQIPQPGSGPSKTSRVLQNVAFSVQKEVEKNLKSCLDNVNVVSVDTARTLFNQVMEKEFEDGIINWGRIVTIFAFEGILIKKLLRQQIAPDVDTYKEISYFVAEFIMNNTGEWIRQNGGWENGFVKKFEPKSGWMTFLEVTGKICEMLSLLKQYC
A number is an active result; i = inactive; nt = not tested or not shown. Compounds with a hit are over-represented: about 0.19% of the library has one in this group of screens. Unless noted, no stated cut-off is given here; in the data, active means inhibition above about 40%.

SMILES | Bim-Bcl-2 | Bcl-XL Bim block | Bim-Bcl-W | Bcl-B Bim block | Bfl-1 Bim block
CCOc1ccc(CNc2ccc(CNc3ncn[nH]3)cc2)cc1 | i | i | i | i | i
O=[N+]([O-])c1ccc(N/N=C/c2ccc(O)c(O)c2O)c(S(=O)(=O)N2CCOCC2)c1 | i | i | 40 | i | 63
O=C(Nc1nnc(C2CC2)s1)C1Cc2ccccc2CN1S(=O)(=O)c1ccccc1F (stereo not given) | 77 | i | i | nt | nt
Cc1noc(C)c1COc1ccc(C(=O)Nc2cccnc2)cc1 | i | i | i | 43 | i
Fc1ccc(C2=Nc3cccc4cccc(c34)N2)cc1 | i | i | i | i | 49
CC(O)CNCc1ccc(-c2ccccc2)cc1 (stereo not given) | i | i | i | i | i
CCOc1cc(C2NC(=O)NC(O)(C(F)(F)F)C2C(=O)c2ccccc2)ccc1OC (stereo not given) | i | i | i | i | i
Cc1ccc(S(=O)(=O)/N=C2/C=C(Sc3ncn[nH]3)C(=O)c3ccccc32)c(C)c1 | i | i | i | i | 69
Cc1ccc(NC(=O)c2cccc(OCc3c(C)noc3C)c2)cc1 | i | i | i | i | i
O=C(C1CCCN(Cc2ccccc2)C1)N1CCc2ccccc2C1 (stereo not given) | i | i | i | i | i
Cc1ccc(C)c(-n2c(SCC(=O)Nc3nonc3C)nnc2-c2ccoc2C)c1 | i | i | i | i | i
COc1ccc2c(c1O)-c1ccccc1CCN(C)C2 | i | i | i | i | i
CN(CC(=O)O/N=C(\N)c1ccc([N+](=O)[O-])cc1)S(=O)(=O)c1ccccc1 | i | i | i | 72 | i
O=C1C(=O)c2ccc(-c3ccccc3)cc2-c2ccccc21 | i | i | i | i | 41
COc1cc(CNc2ccc(N3CCCC3)cc2)cc(Cl)c1OC | i | i | i | i | 48
O=C(O)CC/C(=C\c1ccccc1[N+](=O)[O-])c1nc2ccccc2s1 | i | i | i | i | i
O=C(c1cc2ccccc2oc1=O)N(c1ccccc1)C1C=CS(=O)(=O)C1 (stereo not given) | i | i | i | i | 41
NC1=NC(c2cn[nH]c2-c2cccc(F)c2)n2c(nc3ccccc32)N1 (stereo not given) | i | i | i | i | i
COC(=O)Cc1ccc(NC(=S)N2CCN(c3cccc(O)c3)CC2)cc1 | i | i | i | 50 | i
CCOc1ccc2oc(-c3ccccc3)c(C(=O)N3CCN(C)CC3)c2c1 | i | i | i | i | i
Cc1cc(-c2csc(N)n2)c(C)n1C | i | i | i | 70 | i
COc1ccccc1Cn1c(=S)[nH]c2cc(C(=O)NCc3cccnc3)ccc2c1=O | i | i | i | i | i
Cc1nonc1NC(=O)CSc1nnc(-c2ccoc2C)n1C | i | 43 | i | i | 44
O=C1C(Cl)=C(N2CCCCC2)C(=O)C(Cl)=C1c1cnc(N2CCCCC2)s1 | 69 | 49 | 85 | 52 | 91
CCC(=O)Nc1ccccc1C(=O)OCC(=O)c1cccc2ccccc12 | i | i | i | i | i
SMILES | Bim-Bcl-2 | Bcl-XL Bim block | Bim-Bcl-W | Bcl-B Bim block | Bfl-1 Bim block
CCOc1cc2c(C#N)c(N3CCNCC3)nc(N)c2c(N)n1 | i | i | i | 53 | i
COCCN=c1scc(-c2ccco2)n1/N=C/c1ccc(O)c(O)c1O | i | i | i | i | 41
Cc1cc(-c2nnc(CCC(=O)NC(C)c3cccc4ccccc34)o2)no1 (stereo not given) | 73 | i | i | 78 | 44
N#Cc1c(-c2ccccc2)ccnc1Oc1ccccc1 | i | i | i | i | i
Cc1ccc(N2CCN(C(=O)c3ccccc3F)CC2)c(C)c1 | i | i | i | i | i
O=[N+]([O-])c1ccc(N/N=C/c2cccc(O)c2O)c(S(=O)(=O)N2CCOCC2)c1 | i | i | i | i | i
CN1/C(=C\C(=O)Nc2ccc(Cl)cc2)C(C)(C)c2ccccc21 | i | 40 | i | i | i
O=C(NCCO)c1ccc2nc(-c3ccco3)c(-c3ccco3)nc2c1 | i | i | i | i | 54
C#CCn1cc(C=C2C(=O)c3ccccc3C2=O)c2ccccc21 | 58 | i | i | 71 | i
Nc1ccc(N2CCN(CCCCN3C(=O)C4CCCN4C3=O)CC2)cc1 (stereo not given) | i | i | i | 63 | i
COc1ccc(CCNC(=O)c2cc(-c3ccncc3)nc3c(Cl)cccc23)cc1OC | i | i | i | i | i
O=C(NCN1C(=O)C2C3C=CC(C3)C2C1=O)Nc1ccccc1O (stereo not given) | i | i | i | i | i
CCN(C(=O)CSc1nnnn1-c1ccccc1)c1c(N)n(Cc2ccccc2)c(=O)[nH]c1=O | i | i | i | i | i
COc1ccccc1NC(C)=O | i | i | i | i | i
O=C(COc1ccc(Br)cc1CNC1CCCCC1)NCCc1ccccc1 | 78 | i | i | 67 | 54
O=C(Oc1ccc(-c2cnc3ccccc3n2)cc1)c1cc([N+](=O)[O-])ccc1Cl | i | i | i | i | i
O=C(NCCCN1CCN(CCCNC(=O)c2cc([N+](=O)[O-])ccc2Cl)CC1)c1cc([N+](=O)[O-])ccc1Cl | i | i | i | 78 | i
O=C(COC(=O)c1cncc(Br)c1)NCCC1=CCCCC1 | i | i | i | i | i
CCCCOC(=O)c1nc(Cl)c(Cl)c(N)c1Cl | i | i | i | 42 | i
Clc1ccc(Cl)c2sc(N3CCCC3)nc12 | i | i | i | i | i
CC1CC(CN)CC(CO)C1 (stereo not given) | i | i | i | i | i
Cc1ccc(-c2nnc(Cc3ccc(Cl)cc3)o2)cc1 | 92 | i | i | 87 | 67
O=S(=O)(Nc1cccc(-c2cn3cccnc3n2)c1)c1ccccc1 | i | i | i | i | i
CC(=O)c1cccc(NC(=O)CN(Cc2ccccc2)S(C)(=O)=O)c1 | i | i | i | i | i
Cc1c(C(=O)Oc2ccc(-c3cnc4ccccc4n3)cc2)cccc1[N+](=O)[O-] | i | i | i | i | 40
SMILES | Bim-Bcl-2 | Bcl-XL Bim block | Bim-Bcl-W | Bcl-B Bim block | Bfl-1 Bim block
COC(=O)c1ccccc1N/C=C1\CCc2c(c(C)nn2-c2ccccn2)C1=O | i | i | i | i | 50
COc1ccc(CCNC(=O)c2cc(-c3ccccn3)nc3c(Cl)cccc23)cc1OC | 41 | 56 | i | 53 | i
COc1ccc(N2CCN(CCCNC(=O)CCCn3c(=O)[nH]c4ccsc4c3=O)CC2)cc1 | 62 | i | i | 67 | i
O=C(NCCS(=O)(=O)c1ccc(Cl)cc1)c1ccc(F)cc1 | i | i | i | i | i
O=C(CCCOc1ccc(Cl)cc1Cl)NCCCO | i | i | i | i | i
CCC1SC2=NC(C)=C(C(=O)OCCOC)C(c3ccc(C(=O)OC)cc3)N2C1=O (stereo not given) | i | i | i | i | i
CC(=NCCCn1ccnc1)C1=C(O)c2ccccc2C1=O | 87 | i | i | 86 | 63
O=C(NCCc1ccccc1)c1ccc2nc(-c3ccco3)c(-c3ccco3)nc2c1 | i | i | i | i | 45
